Common to all, as to assay: qHTS profiling for inhibitors of Plasmodium falciparum proliferation (AID 504749); also: nearly all actives have a fitted effect of over 60% in size
Details in all cases: P. falciparum in erythrocytes, SYBR Green DNA, 72 h; series mostly up to 28.7 µM
(In general: qHTS replaces the single test concentration by a dilution series.)

The test system of experiment [1] is CP265. The procedure, abridged:
(§1)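 P. falciparum-infected erythrocytes (0.3% parasitemia, 2.5% hematocrit final) were exposed to compounds for 72 h at 37 C in 5% CO2, then lysed with SYBR Green buffer overnight at room temperature; parasite DNA fluorescence was normalized to artemisinin and DMSO controls.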

Experiment [2] deals with CP266. An outline of the steps:
as §1

Experiment [3] deals with CP268. An outline of the steps:
as §1

Experiment [4] deals with CP269. The procedure, abridged: as §1
For experiment [5], the system named is CP286. The procedure, abridged:
as §1

The subject of experiment [6] is CP297. An outline of the steps:
as §1

In experiment [7] the test system is CP305. The procedure, abridged: as §1
Experiment [8] relates to CP315. An outline of the steps: as §1
For experiment [9], the system named is CP325. The procedure, abridged: as §1
Experiment [10] deals with CP329. An outline of the steps: as §1
Experiment [11] concerns CP335. The procedure, abridged:
as §1

Experiment [12] has as its system DFO2036. The procedure, abridged: as §1
The subject of experiment [13] is DIV14. An outline of the steps:
as §1

The subject of experiment [14] is DIV17. The procedure, abridged: as §1
The test system of experiment [15] is DIV30. The procedure, abridged:
as §1

Experiment [16] relates to Dd2. The procedure, abridged:
as §1

Experiment [17] concerns ECU. The procedure, abridged:
as §1

Experiment [18] deals with FAB9. The procedure, abridged:
as §1

The test system of experiment [19] is GB4. The procedure, abridged: as §1
Experiment [20] has as its system CP291. An outline of the steps: as §1

Records with an inconclusive call do not appear. The source made the active and inactive calls. Calls follow the shape of the dose curve; as a rule, active = well fitted inhibition curve with a large enough effect; inconclusive = small, poorly fitted or top-dose-only effect; inactive = flat fitted curve, though single readings scatter.
Potency is read from the fitted curve at half-maximal effect.

For the compound `CC(=O)N[C@@H](CCC(=O)O)C(=O)O`, the Potency result in experiment [1], in experiment [2], in experiment [3], in experiment [4], in experiment [5] and in experiment [6] was “inactive” throughout. For the same compound, the Potency entry in experiment [7], in experiment [8], in [9], in experiment [10], in experiment [11] and in experiment [12] was “inactive” each time. For the same compound, the Potency result in experiment [13], in experiment [14], in [15], in experiment [16], in experiment [17] and in experiment [18] was “inactive” throughout.

In the case of `O=C(CN1CCN(Cc2ccc3c(c2)OCO3)CC1)N1c2ccccc2Sc2ccccc21`, the Potency was 7.94 µM (active) in experiment [1]; 10 µM (active) in experiment [5]; 12 µM (active) in experiment [13]; 11.2 µM (active) in experiment [16]; 12 µM (active) in [19]. The Potency result in [2] and in experiment [18] was “inactive” each time.

As for `Cc1ccc(O)c([C@H](CCN(C(C)C)C(C)C)c2ccccc2)c1`, the Potency in experiment [1] was 7.08 µM (active); in experiment [3], 8.49 µM (active); in experiment [4], 7.57 µM (active); in experiment [5], 3.98 µM (active); in [20] it was 9.53 µM (active); in [7], 7.57 µM (active). The Potency was 16.9 µM (active) in experiment [8]; 10.7 µM (active) in experiment [9]; 13.5 µM (active) in experiment [10]; 5.36 µM (active) in experiment [11]; 5.01 µM (active) in [12]; 1.35 µM (active) in experiment [13]. The Potency was 1.2 µM (active) in experiment [14]; 6.01 µM (active) in [15]; 2.51 µM (active) in experiment [16]; 3.98 µM (active) in experiment [17]; 8.91 µM (active) in experiment [18]; 1.51 µM (active) in [19].

Turning to `Cc1cc2c(OCC(CNC(C)(C)C)OC(=O)c3ccccc3)cccc2[nH]1` (stereo not drawn), the Potency result in experiment [1], in experiment [2], in [8], in experiment [9], in [10] and in experiment [15] was “inactive” each time. Moreover, the Potency entry in experiment [17] and in experiment [18] was “inactive” throughout. Moreover, the Potency in experiment [5] is 8.91 µM (active); in experiment [16], 3.98 µM (active); in experiment [19], 10.7 µM (active).

Turning to `O=C1C(=O)c2ccccc2C(O)=C1C1CCC(c2ccc(Cl)cc2)CC1` (stereo not drawn), the Potency in experiment [1] is 0.0006 µM (active); in experiment [2], 0.0064 µM (active); in experiment [3], 0.0057 µM (active); in [4] it was 0.0051 µM (active); in [5], 0.0011 µM (active); in [20], 0.0064 µM (active). In addition, the Potency was 0.0051 µM (active) in experiment [7]; 0.0057 µM (active) in [8]; 0.0064 µM (active) in experiment [9]; 0.0032 µM (active) in experiment [11]; 0.0032 µM (active) in experiment [12]; 0.0064 µM (active) in experiment [13]. For the same compound, the Potency was 0.0091 µM (active) in [14]; 0.0051 µM (active) in [15]; 0.0035 µM (active) in experiment [16]; 0.0032 µM (active) in experiment [17]; 0.0032 µM (active) in experiment [18]; 0.0041 µM (active) in experiment [19].

`O=C(CCN1CCN2CCCC2C1)N1c2ccccc2Sc2ccc(Cl)cc21` (stereo not drawn): the Potency result in experiment [1], in experiment [3], in experiment [20], in experiment [6], in experiment [7] and in experiment [8] was “inactive” each time. Moreover, the Potency entry in [9], in experiment [10], in experiment [12] and in experiment [18] was “inactive” each time. In addition, the Potency in [13] was 4.26 µM (active); in experiment [14] it was 5.36 µM (active); in experiment [16], 6.31 µM (active); in experiment [17] it was 14.1 µM (active).

Take `CCOc1ccccc1C(N)=O`: the Potency entry in [1], in experiment [2], in experiment [3], in experiment [4], in experiment [5] and in experiment [6] was “inactive” each time. Also, the Potency entry in experiment [7], in [8], in experiment [9], in [10], in experiment [11] and in experiment [12] was “inactive” each time. In addition, the Potency result in experiment [13], in experiment [14], in experiment [15], in [16], in experiment [17] and in [18] was “inactive” in each case. For the same compound, in [19], the Potency result is “inactive”.

In the case of `CN(Cc1ccc(C(C)(C)C)cc1)Cc1cccc2ccccc12`, the Potency result in experiment [1], in [2], in experiment [3], in experiment [4], in experiment [20] and in experiment [6] was “inactive” each time. Besides, the Potency entry in [7], in [8], in experiment [9], in experiment [10], in experiment [12] and in experiment [14] was “inactive” in each case. Moreover, the Potency result in [15], in experiment [17], in [18] and in [19] was “inactive” each time.

For the compound `Cc1ccc(S(=O)(=O)NC(=O)NC2CCCC2)cc1`, the Potency entry in [1], in experiment [3], in experiment [4], in experiment [5], in experiment [20] and in experiment [7] was “inactive” throughout. For the same compound, the Potency entry in [8], in experiment [9], in experiment [10], in experiment [11], in experiment [12] and in [13] was “inactive” throughout. Further, the Potency entry in [14], in experiment [15], in [16], in [17], in experiment [18] and in [19] was “inactive” throughout.

As for `CC[N+](C)(CC)CCOC(=O)C(O)(c1ccccc1)C1CCCCC1` (stereo not drawn), the Potency entry in [1], in experiment [2], in experiment [3], in experiment [4], in experiment [8] and in experiment [9] was “inactive” in each case. In addition, the Potency result in experiment [10], in [13], in experiment [15], in experiment [17] and in [18] was “inactive” throughout.

In the case of `CCCCCCCCOc1ccc(C(=O)c2ccccc2)c(O)c1`, the Potency entry in experiment [1], in experiment [3], in [4], in [5], in experiment [20] and in experiment [6] was “inactive” each time. In addition, the Potency result in experiment [7], in [8], in experiment [9], in experiment [10], in experiment [11] and in [12] was “inactive” in each case. The Potency entry in experiment [13], in experiment [14], in experiment [15], in experiment [16], in [17] and in experiment [18] was “inactive” throughout. For the same compound, in experiment [19], the Potency result is “inactive”.

`CCCCCN=C(N)N/N=C/c1c[nH]c2ccc(OC)cc12`: the Potency in experiment [1] is 4.47 µM (active); in [4], 13.5 µM (active); in experiment [20], 13.5 µM (active); in [11] it was 6.01 µM (active); in [12] it was 5.01 µM (active); in [13] it was 2.69 µM (active). In addition, the Potency is 1.51 µM (active) in experiment [14]; 12 µM (active) in experiment [15]; 3.16 µM (active) in [16]; 8.91 µM (active) in experiment [17]; 5.36 µM (active) in experiment [19]. Further, the Potency entry in experiment [8] was “inactive”.

`CN1CCN(c2cc3c(cc2F)c(=O)c(C(=O)O)cn3-c2ccc(F)cc2)CC1`: the Potency entry in [1], in [4], in experiment [6], in experiment [8], in experiment [9] and in [10] was “inactive” in each case. For the same compound, the Potency result in experiment [13], in [14], in experiment [15], in experiment [17] and in [18] was “inactive” each time.

In the case of `CC(C)NCC(O)c1ccc2ccccc2c1` (stereo not drawn), the Potency in [1] is 10 µM (active); in [5], 11.2 µM (active); in [11], 12 µM (active); in experiment [13], 6.75 µM (active); in [14], 6.75 µM (active); in experiment [15], 12 µM (active). In addition, the Potency in experiment [16] is 7.08 µM (active); in experiment [17], 3.98 µM (active); in [19], 6.75 µM (active). The Potency result in experiment [2] and in experiment [10] was “inactive” in each case.

Source of the values: PubChem BioAssay (NCATS).
